Compound activity (PubChem)
DT40 TDP1 no CPT – qHTS for Inhibitors of human tyrosyl-DNA phosphodiesterase 1 (TDP1): qHTS in cells in absence of CPT; actives 15% (n = 420,000); DT40 Tdp1-/- hTDP1 cells, no CPT, ATP luminescence, 48 h; Potency, µM (highest dose often 46.2 µM), actives largely listed as inhibitors; further: nearly all actives have a fitted effect of over 55% in size
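Growth kinetics read by CellTiter-Glo luminescence after ≥48 hr at 37 °C. Cells: DT40 Tdp1-/- stably carrying human TDP1, 400 per well, compound exposure in the absence of CPT (DMSO vehicle).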
PLK1 PBD block – blocks phosphopeptide binding to human PLK1 polo-box domain | P53350 | Plk1 PBD binding of FITC phosphopeptide, fluorescence polarization | Potency, µM, hits mostly inhibitors | actives 2.8% (n = 360,000) | AID 720504; further: series mostly up to about 57 µM; nearly all actives have a fitted effect of over 65% in size
Target sequence (P53350 whole entry, looked up, the tested form may be a part): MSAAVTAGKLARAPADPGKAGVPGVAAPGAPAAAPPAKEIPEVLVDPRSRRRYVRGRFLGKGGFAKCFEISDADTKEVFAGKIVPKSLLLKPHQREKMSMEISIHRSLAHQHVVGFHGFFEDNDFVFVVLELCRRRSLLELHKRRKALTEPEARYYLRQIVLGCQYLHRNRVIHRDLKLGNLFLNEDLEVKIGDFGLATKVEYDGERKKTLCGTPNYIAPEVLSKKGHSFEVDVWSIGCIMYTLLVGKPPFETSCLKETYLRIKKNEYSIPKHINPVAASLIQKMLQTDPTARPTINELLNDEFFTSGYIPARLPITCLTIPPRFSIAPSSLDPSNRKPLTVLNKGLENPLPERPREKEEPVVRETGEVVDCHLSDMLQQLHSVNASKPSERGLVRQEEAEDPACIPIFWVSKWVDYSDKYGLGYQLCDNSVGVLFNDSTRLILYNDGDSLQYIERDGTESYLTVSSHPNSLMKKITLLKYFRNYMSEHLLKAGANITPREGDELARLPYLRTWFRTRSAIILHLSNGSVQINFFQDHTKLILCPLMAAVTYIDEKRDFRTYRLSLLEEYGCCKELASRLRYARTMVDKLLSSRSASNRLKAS
KAT2A inh – GCN5L2 (KAT2A) acetyltransferase inhibition; Potency, µM (highest dose often 58.9 µM), most hits filed as inhibitors; GCN5L2 HAT assay, ThioGlo1 CoA-SH fluorescence; actives 0.21% (n = 390,000); Q92830; AID 504327
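ThioGlo1-coupled HAT assay: 20nM GCN5L2, 70uM acetyl-CoA, 75uM H3(1-25) peptide, pH 7.5. Fluorescence read at 340/540nm at start and after 20 min at room temperature.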
VDR inh – vitamin D3 receptor (human) inhibition. actives 0.93% (n = 400,000). AID 504847. VDR-SRC2-3 peptide fluorescence polarization, 2 h. Potency, µM, hits mostly inhibitors
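FP read-out; VDR + SRC2-3 coactivator peptide; 23 nl compound by pintool; 2 h RT incubation; reagents held at 4 deg C, protected from light.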
TDP1 block – TDP1 (human) enzyme inhibition; recombinant TDP1, AlphaScreen DNA substrate cleavage; Potency, µM (doses to about 130 µM), usual class: inhibitors; actives 0.28% (n = 350,000); AID 485290; further: nearly all actives have a fitted effect of over 40% in size
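Here, a 5' biotin and 3' phosphotyrosine-FITC DNA oligonucleotide reports Tdp1 activity: intact substrate bridges AlphaScreen beads, while cleavage leaves a 3' phosphate and drops signal. All incubations at room temperature.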
TDP1 cell CPT – growth inhibition of DT40 Tdp1-/-;hTDP1 cells with camptothecin (screen for TDP1 inhibitors) | Potency, µM (doses to about 46.2 µM), hits mostly inhibitors | AID 686979 | actives 12% (n = 420,000) | chicken DT40 Tdp1-/-;hTDP1 cells + 20 nM CPT, ATP luminescence, 48 h; further: nearly all actives have a fitted effect of over 55% in size
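Chicken DT40 Tdp1-/- cells stably complemented with human TDP1 were seeded at 400 cells/well in medium containing 20 nM camptothecin, exposed to pin-transferred compounds, and grown at 37 °C for at least 48 hr. Viability was read as ATP luminescence.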
Hits are given with their value; n = inactive; u = inconclusive; x = no result shown; [ ] = another dose, or the depositor's remark. This is a sample that favours compounds with a hit; in the whole collection about 18% have one here. The call rests on the fitted dose curve; in most records, active means well fitted curve in the direction sought with a large enough effect; inconclusive means small, poorly fitted or top-dose-only effect, or another doubt; inactive means no such curve, though single readings can be large; an effect the other way counts as inactive or inconclusive.

SMILES	DT40 TDP1 no CPT	PLK1 PBD block	KAT2A inh	VDR inh	TDP1 block	TDP1 cell CPT
CC(CCc1ccc(O)cc1)N1CCOc2c(O)cc(-c3nc4ccccc4s3)cc2C1 (stereo not drawn)	16µM	x	x	x	x	18µM
COc1ccc([N+](=O)[O-])cc1/C=N/NC(=O)/C(=C\c1cccs1)NC(=O)c1ccccc1	21µM	n	n	n	n	u
O=C(CSc1nc(=O)[nH]c2c1CCC2)Nc1cc(C(F)(F)F)ccc1Cl	u	x	n	n	n	u
COc1ccc(CNC(=O)Nc2nc(C(N)c3ccccc3)cs2)cc1 (stereo not drawn)	20.6µM	n	x	x	x	u
COc1ccccc1/C=C/C(=O)c1cc(Br)ccc1OC(=O)c1ccco1	u	24µM	x	u	x	u
CCOC(=O)c1c(C)[nH]c(C)c1S(=O)(=O)N1CCCC(C(=O)NCc2cccc(C)c2)C1 (stereo not drawn)	n	x	n	n	n	n
Cc1cc(/C=C2\SC(=S)N(C)C2=O)c(C)n1-c1ccccc1O	8.2µM	n	x	n	x	20.6µM
Cc1cc(C(=O)Nc2nc3c(s2)CCCC3)cs1	u	n	n	n	n	u
COc1cccc(N2C(=O)C(Cc3c[nH]c4ccccc34)NC2=S)c1 (stereo not drawn)	n	n	n	n	n	n
COc1ccc2c(c1)-c1nc(-n3ncc(C(=O)NCC4CCCN(C)C4)c3C3CC3)ncc1CC2 (stereo not drawn)	n	x	x	x	x	n[9.04 µM]
COc1cccc(Cn2c(NCc3ccco3)nc3c2c(=O)n(C)c(=O)n3C)c1	1.46µM	n	n	n	n	1.84µM
Cc1cn([C@H]2C[C@H](O)[C@@H](CCC(=O)NCCc3cccs3)O2)c(=O)[nH]c1=O	n	n	x	x	x	n
CCOc1ccc(CNC(=O)CCS(=O)(=O)c2cc3c(cc2Cl)NC(=O)CO3)cc1OC	n	x	n	n	n	n
[O-][n+]1c2c(nc3c1-c1ccccc1C3O)CCCC2 (stereo not drawn)	x	x	n	x	n	x
Cc1csc2sc(-c3ccnc(SCC(=O)NCc4ccccc4)n3)c(C)c12	0.73µM	n	n	n	n	0.73µM
O=C(CSc1nncs1)Nc1ccc(N2CCCCC2)cc1	16µM	n	n	n	n	u
O=S1(=O)N[C@@H](c2ccccc2)COc2cc(Br)ccc21	u	n	x	x	x	n
CCn1c(CC(=O)Nc2ccccc2)n[nH]c1=S	n	n	n	n	x	n
CCN(CC(=O)NCc1ccc(F)cc1)Cc1nc2ccccc2c(=O)[nH]1	n	n	n	n	n	n
N#CC(C#N)=C(Nc1ccc(F)cc1)SCc1cccc(Br)c1	2.3µM	u	n	u	n	2.9µM
O=[N+]([O-])c1cccc(N/N=C/c2cc([N+](=O)[O-])ccc2O)c1	u	n	u	n	n	n
Cc1ccc(S(=O)(=O)c2nnn3c2nc(N2CCN(c4ccc(F)cc4)CC2)c2cc(Cl)ccc23)cc1C	n	x	n	n	n	n
Cc1ccc([C@H]2C[C@@H](n3cc(COC(=O)c4ccccc4)nn3)[C@H](O)CN2C(=O)C2CCCCC2)cc1	21µM	n	x	x	x	u
O=c1oc2ccc(Br)cc2cc1-c1nc2c(s1)CCc1ccccc1-2	n	x	x	n	n	u
Nc1nc(-c2ccco2)nn1S(=O)(=O)c1ccc(Cl)cc1	n	n	n	n	n	n
SMILES	DT40 TDP1 no CPT	PLK1 PBD block	KAT2A inh	VDR inh	TDP1 block	TDP1 cell CPT
COc1cc2c(cc1OC)n(CC(=O)c1cc(C)ccc1C)c(=O)n1nc(CCn3nc(C)cc3C)nc21	n	x	n	n	n	n
COc1ccc2[nH]c(C)c(CCN3C(=O)C4CC=CCC4C3=O)c2c1 (stereo not drawn)	n	21.2µM	n	u	n	n
Cc1noc(C)c1CSCC(=O)N1CCN(c2ccc(F)cc2)CC1	18µM	n	n	n	n	u
CCn1c(=O)c2cc(C(=O)NCCCN3CCC(C)CC3)sc2c2ccccc21	18µM	x	n	n	n	23µM
COc1ccc2c(c1)nc(SCC(O)c1ccccc1)n2C (stereo not drawn)	n	n	n	n	n	n
CCOc1cc(C=NNC(=O)N(c2ccccc2)c2ccccc2)ccc1O	16.4µM	n	x	x	x	29.1µM
Cc1ccc2oc(C(=O)NCc3ncc(C)[nH]3)c(C)c2c1	u	n	u	n	n	5.2µM
COc1ccc(-c2nc(CSCC(=O)N3CCN(c4ccc(OC)cc4)CC3)c(C)o2)cc1	10µM	x	n	n	n	u
Cc1cc(C)c2nc(NCCCNC(=S)NCCCN(C)C)c(C#N)cc2c1	5.8µM	n	n	n	n	5.8µM
CC(C)(C)c1nc2ccccc2c2nnc(SCC(=O)Nc3nc4ccccc4s3)n12	u	n	n	n	n	u
CCN(CC)CCCNC(=O)c1cc(-c2ccc(O)cc2)on1	n	n	n	n	n	n
CCOc1ccc(C(C(=O)NCC2CCCO2)N(C(=O)c2snc(C(N)=O)c2N)c2ccccc2F)cc1 (stereo not drawn)	u	n	n	n	x	21µM
COc1ccc(Cn2c(C(=O)O)c(CNCc3ccccc3F)c3ccc(OC)cc32)cc1	16.4µM	x	n	n	n	u
O=C(O)/C=C/C(=O)N(CC1CCCO1)C1CC(=O)N(c2c(Cl)cccc2Cl)C1=O (stereo not drawn)	n	n	n	n	n	n
Cc1cc(NC(=O)C(C)SCC(=O)Nc2ccccc2C(C)(C)C)no1 (stereo not drawn)	15µM	n	n	n	x	u
O=S(=O)(NC1c2cccc3cccc(c23)C1Sc1ncccn1)c1ccccc1 (stereo not drawn)	20.6µM	n	n	n	n	u
Nc1cc(S(=O)(=O)N2CCCCC2)ccc1Oc1ccc(Cl)cc1	8.2µM	n	n	n	n	u
Cc1[nH]c2ccc(C(=O)OCC(=O)NC3(C#N)CCCCC3)cc2c1C	n	n	n	n	n	n
